# Compounds with a hit are over-represented: about 2.2% of the library has one in this group of screens.
# EBV LMP1 NFkB – inhibitors of Epstein-Barr LMP1-induced NF-kappaB reporter; 0.69% of 350,000 active; inhibition, % at 12.5 µM; LMP1-induced NF-kappaB luciferase reporter cells, luminescence; in the data active means inhibition above about 41%;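 further: 0% = neutral control wells and 100% = reference inhibitor control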
# LGR2 inh – inhibitors of bursicon-induced Drosophila LGR2 receptor cAMP signaling; HEK293 LGR2, CRE-luciferase, bursicon-stimulated, 4 h; inhibition, % at 9.99 µM; 0.35% of 380,000 active; AID 720647;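 active means drop in luminescence signal, shown as inhibition above about 50% in the replicate tests, limit read from the data, passing the limit was not always enough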;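 further: agonist challenge used bursicon conditioned medium at about half maximal strength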
# PAX8 reporter – inhibitors of PAX8 transcriptional activity in RMG-I cells | 1.2% of 360,000 active | RMG-I TPO-luciferase reporter, SteadyGlo, 24 h | AID 652154 | inhibition, % at 12.6 µM;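 active means mean replicate inhibition at least 60% with every replicate also reaching 60%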;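 further: luciferase light reporting Pax8 driven TPO promoter activity; plate controls were median of neutral control wells for no effect and mitoxantrone controls for full effect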
# EWS-Fli inh – EWS/Fli transcriptional activity inhibition | A673 NR0B1-luciferase reporter, viability-normalised | inhibition, % at 12.6 µM | AID 651661 | 0.67% of 350,000 active;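 active means mean inhibition of at least 50% after viability correction, with every replicate also passing that limit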;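 further: firefly luciferase signal divided by Alamar Blue viability fluorescence both relative to DMSO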
# PGC1a acetyl inh – PGC1a acetylation modulation, inhibitor mode; U2OS PGC1a acetylation, AlphaScreen anti-acetyl-lysine; with virally co-expressed GCN5 acetyltransferase; inhibition, % at 15.6 µM; 0.17% of 350,000 active;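 active means every replicate shows inhibition of at least 40%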;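 further: 0% = neutral control wells and 100% = positive control wells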
# MITF TRPM1 inh – reduces MITF-dependent TRPM1 promoter luciferase signal; inhibition, % at 12.5 µM; 0.83% of 330,000 active; SK-MEL-5 TRPM1 promoter luciferase, 24 h;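 active means mean inhibition across replicates of 60% or more, whatever share of single replicates reaches that level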
# The depositor's hits bear a star; ? = inconclusive; . = no result given; ! = not active in a repeat.
SMILES,EBV LMP1 NFkB,LGR2 inh,PAX8 reporter,EWS-Fli inh,PGC1a acetyl inh,MITF TRPM1 inh
O=C(NOCc1ccccc1)c1ccccc1,6,25,-43,-8,-7,-32
Cc1ccc(N=c2c([N+](=O)[O-])nn(-c3ccc4c(c3)OCCO4)n2O)cc1F,49*,35,7,39,.,34
CCCNC(=O)Nc1ccc2c(c1)C(=O)N(C)C[C@@H](OC)[C@@H](C)CN(C(C)=O)[C@H](C)CO2,.,-12,-2,-3,-9,.
CCc1ccc(/C=C/c2c[nH]c3ccccc23)[n+](CC)c1,10,15,67*,17,.,39
CN1C(=O)c2cc(NC(=O)c3cc(F)cc(F)c3)ccc2OC[C@H]2O[C@H](CC(=O)O)CC[C@H]21,.,-14,-3,3,0,.
C[C@@H]1CN([C@H](C)CO)C(=O)c2c(c3ccccc3n2C)-c2ccccc2CO[C@@H]1CN(C)C,.,-9,88*,8,-10,.
CCOc1ccc(C(=O)O/N=C(\N)c2ccccn2)cc1,88*,103*,128*,81*,1,67*
COc1ccc(C(=O)Nc2cccc(-c3ccc4nncn4n3)c2)cc1,-2,-8,5,-2,-4,-6
COc1ccc(C(=O)Nc2ccc(N3CCN(C(=O)c4ccccc4C)CC3)cc2)cc1,51*,38,10,14,28,20
Cc1ccc2c(c1)N(CC(=O)N1CCCC1)C(=O)c1cccnc1O2,61*,3,-5,-4,7,0
COC(=O)CSc1nnc(CNS(=O)(=O)c2ccc(C)cc2)n1C,4,-4,.,.,-5,2
C[C@H]1CCCCO[C@H](CN(C)C(=O)NC2CCCCC2)[C@@H](C)CN([C@@H](C)CO)C(=O)c2cc(NC(=O)Nc3ccc(C(F)(F)F)cc3)ccc2O1,.,-6,87*,3,3,.
C[C@@H]1CN([C@@H](C)CO)C(=O)c2cc(NC(=O)Nc3ccc(C(F)(F)F)cc3)ccc2O[C@@H](C)CCCCO[C@@H]1CN(C)CC1CCCCC1,.,9,108*,-12,-15,.
CC(=O)Nc1ccc(S(=O)(=O)NC2=C(N3CCN(C)CC3)C(=O)c3ccccc3C2=O)cc1,3,7,16,3,.,83*
CC(C)CC#Cc1cnc2c(c1)C(=O)N([C@@H](C)CO)C[C@@H](C)[C@H](CN(C)C(=O)c1cnccn1)O2,.,-21,.,-17,2,.
COc1cc(NC(=O)COc2ccccc2[N+](=O)[O-])ccc1NC(=O)c1cccs1,-18,0,-5,15,-1,74*
C[C@@H]1CN([C@@H](C)CO)C(=O)Cc2cc(NC(=O)CCCCCC(=O)Nc3ccccc3N)ccc2O[C@@H]1CN(C)Cc1ccc(-c2ccccc2)cc1,.,.,24,14,10,.
CO[C@@H]1CN(C)C(=O)c2ccc(NC(=O)c3ccc(-c4ccccc4)cc3)cc2OC[C@@H](C)NC[C@@H]1C,.,0,16,16,14,.
CCCNC(=O)Nc1ccc2c(c1)OC[C@@H](C)N(Cc1ccncc1)C[C@H](C)[C@H](OC)CN(C)C2=O,.,-2,.,-13,-4,.
COc1ccc(S(=O)(=O)N(C)C[C@H]2OCCCC[C@H](C)Oc3ccc(NS(=O)(=O)c4c(C)noc4C)cc3C(=O)N([C@H](C)CO)C[C@@H]2C)cc1,.,-4,12,5,1,.
O=C(Nc1nc(-c2ccccn2)cs1)c1ccc(Cl)s1,73*,-9,38,3,-3,55
C[C@@H]1CCCCO[C@H](CN(C)C(=O)Nc2ccc(F)cc2)[C@@H](C)CN([C@@H](C)CO)C(=O)c2cc(NS(=O)(=O)c3ccc(Cl)cc3)ccc2O1,.,19,83*,7,-12,.
COC1=C(Nc2ccc(C)cc2)C(=O)c2ccccc2C1=O,-8,-33,31,-131,.,25
Cc1noc(C)c1S(=O)(=O)Nc1ccc2c(c1)C(=O)N([C@H](C)CO)C[C@H](C)[C@@H](CN(C)C(=O)Nc1ccc(C(F)(F)F)cc1)OCCCC[C@H](C)O2,.,19,86*,-18,6,.
Cc1ccc(S(=O)(=O)Nc2ccc3c(c2)C(=O)N([C@@H](C)CO)C[C@@H](C)[C@H](CN(C)C(=O)Nc2ccc(C(F)(F)F)cc2)OCCCC[C@@H](C)O3)cc1,.,-1,40,12,-8,.
SMILES,EBV LMP1 NFkB,LGR2 inh,PAX8 reporter,EWS-Fli inh,PGC1a acetyl inh,MITF TRPM1 inh
CCOc1ccc(CCNC(=O)CCn2ccc3cc(S(=O)(=O)N4CCCC4)ccc32)cc1,72*,4,13,6,11,16
C[C@@H]1CN([C@@H](C)CO)C(=O)c2cc(NS(=O)(=O)c3cn(C)cn3)ccc2O[C@H]1CN(C)Cc1ccc(C(=O)O)cc1,.,-16,.,3,15,.
O=C(Nc1cc(-c2nc3ncccc3o2)ccc1Cl)c1ccc([N+](=O)[O-])o1,-26,-4,36,49,.,79*
Cc1cnc(NC(=O)c2nn(C)cc2[N+](=O)[O-])s1,5,30,40,16,-131,?
CCN(CC)CCN1C(=O)C(O)=C(C(C)=O)C1c1ccccc1[N+](=O)[O-] (centres undefined),-7,.,15,14,10,7
C[C@H](CO)N1C[C@H](C)[C@H](CN(C)S(=O)(=O)c2cn(C)cn2)Oc2ccc(NC(=O)Nc3ccc(C(F)(F)F)cc3)cc2CC1=O,-6,-2,43,61*,.,24
CN1CCN(C(=O)C[C@H]2C[C@@H]3c4cc(NC(=O)c5ccc6c(c5)OCO6)ccc4O[C@@H]3[C@H](CO)O2)CC1,.,-10,-16,3,2,.
O=[N+]([O-])c1cnc(Sc2ccncn2)c([N+](=O)[O-])c1,26,-14,-2,22,-3,.
COc1cc(C(=O)Oc2c(CN3CCOCC3)cc(Cl)c3cccnc23)cc(OC)c1OC,35,.,.,.,13,69*
CCC(C)Nc1nc(Cl)nc(N(C#N)CN2C(=O)c3ccccc3S2(=O)=O)n1 (centres undefined),-2,-2,11,16,.,69*
CCOC(=O)CSC1=N/C(=C\c2cccnc2)C(=O)N1c1ccc(OC)cc1,56*,4,1,.,.,3
O=C(Nc1ccc([N+](=O)[O-])cc1)C(=O)Nc1cccc(C(=O)O)c1,90*,98*,101*,91*,-6,.
CC(=O)NC(c1ccco1)c1cc(F)c2cccnc2c1O (centres undefined),32,2,13,26,.,-3

# Screening results deposited in PubChem BioAssay by Broad Institute.
